This is a sample that favours compounds with a hit; in the whole collection about 17% have one here.
ATXN2 expr inh: inhibitors of ATXN2 expression. AID 1745845. HEK-293 ATXN2-luciferase reporter, luminescence, 24 h. 0.72% of 360,000 active. Potency, µM (highest dose often 57 µM), hits mostly inhibitors; note: nearly all actives have a fitted effect of over 55% in size
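qHTS (up to 57 uM final) was run with 24 h compound exposure of reporter cells at 37 °C. Each well was multiplexed: SteadyGlo luminescence measured ATXN2-luciferase expression after a fluorogenic Gly-Phe-AFC viability readout (25 uM final).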
DT40 TDP1 CPT: growth inhibition of DT40 Tdp1-/-;hTDP1 cells with camptothecin (screen for TDP1 inhibitors). chicken DT40 Tdp1-/-;hTDP1 cells + 20 nM CPT, ATP luminescence, 48 h. Potency, µM (top dose mostly 46.2 µM), hits mostly inhibitors. 12% of 420,000 active. AID 686979; note: nearly all actives have a fitted effect of over 55% in size
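Chicken DT40 Tdp1-/- cells complemented with human TDP1, 400 cells/well, exposed to compounds plus 20 nM camptothecin for at least 48 h at 37 C; viability read as ATP content by CellTiter-Glo luminescence.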
TGFb inhibitor: TGF-b pathway inhibition; AID 588855; 1.2% of 410,000 active; Potency, µM (doses to about 46.1 µM), actives largely listed as inhibitors; HepG2 CAGA-GFP TGF-b/SMAD3 reporter, GFP fluorescence, 18 h; TGF-beta stimulated, 500 pg/mL final; note: nearly all actives have a fitted effect of over 65% in size
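First, reporter cells (HEPG2 CAGA-GFP) rested 2 h at 37 degrees C. Next, compounds were pinned in and TGF-beta added to 500 pg/mL final. After 18 h, GFP was imaged per cell and summed per well.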
S2 tox: viability counter-screen for ATXN expression inhibitors | Potency, µM (titrated, usually from 56.7 µM), hits mostly cytotoxic | AID 651635 | S2 cells (HEK-293 line with an ATXN2-luciferase reporter) viability, CellTiter-Fluor protease fluorescence, 24 h | 0.49% of 400,000 active; note: nearly all actives have a fitted effect of over 40% in size
HepG2 tox: kills HepG2 cells in TGF-b inhibitor counter-screen | HepG2 CAGA-GFP viability, ATP luminescence, 18 h | 0.76% of 410,000 active | Potency, µM (series often up to 46.1 µM), most hits filed as cytotoxic
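HepG2 CAGA-GFP cells (1000/well, DMEM with 1% FBS) received compound, then TGF-beta at 500 pg/mL final, and were incubated 18 hours at 37 degrees C. Viability was read by CellTiter-Glo luminescence. Media-only wells were set as complete cell-killing and DMSO as no toxicity.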
DT40 TDP1 no CPT: qHTS for Inhibitors of human tyrosyl-DNA phosphodiesterase 1 (TDP1): qHTS in cells in absence of CPT; DT40 Tdp1-/- hTDP1 cells, no CPT, ATP luminescence, 48 h; Potency, µM (titrated, usually from 46.2 µM), usual class: inhibitors; 15% of 420,000 active; AID 686978, 2013; note: nearly all actives have a fitted effect of over 55% in size
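Seeded 400 DT40-hTDP1 cells/well (vehicle DMSO, no 20 nM CPT); pinned compounds; ≥48 hr at 37 °C; CellTiter-Glo luminescence as viability measure.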
Hits are given with their value; 0 = inactive; ? = inconclusive; - = no result shown; [ ] = remark or other dose. Calls come from the whole dose curve; as a rule, active = well fitted curve in the direction sought with a large enough effect; inconclusive = small, poorly fitted or top-dose-only effect, or another doubt; inactive = no such curve, though single readings can be large; an effect the other way counts as inactive or inconclusive.

SMILES	ATXN2 expr inh	DT40 TDP1 CPT	TGFb inhibitor	S2 tox	HepG2 tox	DT40 TDP1 no CPT
CCC(=O)Nc1cc(NC(=O)CSc2ncc(-c3ccc(F)cc3)n2Cc2ccco2)ccc1C	0	0	0	0	0	0
CC(=O)c1cccc(NC(=O)C2=CC(c3ccc4c(c3)OCO4)=NS(=O)(=O)N2C)c1	0	?	0	0	0	16.4µM
CCN1C/C(=C/c2ccc(OC)c(O)c2)C(=O)/C(=C/c2ccc(OC)c(O)c2)C1	-	13µM	?	?	0	11.6µM
CN1CCCC1CCOC(C)(c1ccccc1)c1ccc(Cl)cc1 (centres undefined)	32µM	?	?	20µM	11µM	16µM
N#CC1=C(N)Oc2cc(O)ccc2C1c1ccc(Br)s1 (centres undefined)	0	?	0	-	0	?
CCOC(=O)C1=C(N)Oc2c(c(=O)[nH]c3ccccc23)C1c1ccccc1 (centres undefined)	0	23.1µM	0	?	0	13µM
CCC(CC)C(=O)N(C)c1c(C)nc2c(OCCOc3ccc(F)cc3)cccn12	0	21µM	?	0	0	18µM
CSc1nc(N2CCN(Cc3ccc4c(c3)OCO4)CC2)c2ccccc2n1	-	?	?	0	0	?
Cc1nc(N2CCCCC2)sc1C(=O)c1cccc([N+](=O)[O-])c1	0[11.3 µM]	?	0	0	0	?
COc1cccc(-n2c(Cc3cc(=O)[nH]c(=O)[nH]3)nnc2SCC(=O)N2CCCCC2)c1	0	0	0	0	0	0
Cc1nn(C)c2c1c(-c1ccccc1)cc(=O)n2CC(=O)NC(C)c1ccccc1 (centres undefined)	0	?	0	?	0	?
COC(=O)C1C(c2ccc(Br)cc2)Nc2nnc(C(F)(F)F)n2C1(C)O (centres undefined)	0	0	0	0	0	0
CCOC(=O)N1CCN(c2ccc(C(=O)c3cccc(F)c3)cc2)CC1	0	13µM	?	0	0	20.6µM
Cc1cc(CNC(=O)COc2ccc(F)cc2F)c2ccccc2n1	0	?	0	0	0	?
Cc1ccc(C)c2c1CCCC2=O	-	0	0	0	0	0
COc1ccc(C2Nc3ccccc3NC3=C2C(=O)CC(C)(C)C3)c(OC)c1OC (centres undefined)	0	0	0	0.282µM	0	0
CC(=O)c1c(C)[nH]c(C(=O)CSc2nc3ccc(C)cc3[nH]2)c1C	0	?	?	0	0	14.6µM
Cc1ccc(SCC(=O)OCC(=O)NCCc2ccccc2)cc1	-	0	0	0	0	?
C(=C\c1ccnc2ccccc12)/c1ccnc2ccccc12	-	?	0	-	0	18µM
CC(C)N(C(=O)[C@H]1C[C@H](CC(=O)NCC23CC4CC(CC(C4)C2)C3)C(=O)N2CCc3c([nH]c4cc(CCC(=O)N(C)C)ccc34)[C@]12C)C(C)C	?	6.5µM	?	25µM	0	7.3µM
CC(C)(C)C1CCC2(CC1)C(C#N)=C(SCC(=O)Nc1ccccc1)NC(=O)C2C#N (centres undefined)	?	16.4µM	7.08µM	?	10µM	?
CCOc1cc(/C=N\NC(=O)Cc2ccccc2)ccc1OCC(=O)Nc1ccc(C)c(C)c1	?	13µM	?	-	0	20.6µM
CCCCCCN1C[C@@H](O)[C@H](n2cc(-c3ccc(F)cc3)nn2)C[C@@H]1c1ccc(OC)cc1	0	0	0	?	0	?
Cc1ccc(S(=O)(=O)N2C[C@H]3N(C(=O)OC(C)C)N(C(=O)OC(C)C)C[C@H](OC(=O)Nc4cccs4)[C@@]3(O)C2)cc1	0	?	?	?	0	23µM
CCCSc1ccc([C@@H]2[C@@H]3C(=O)N(C)C(=O)[C@@H]3[C@]3(C(=O)OC)CCCN23)cc1OC	0	18µM	0	0	0	?
SMILES	ATXN2 expr inh	DT40 TDP1 CPT	TGFb inhibitor	S2 tox	HepG2 tox	DT40 TDP1 no CPT
CC(=O)N1CCn2c3c(c4cc(C)ccc42)CCCC31 (centres undefined)	-	0	0	0	0	0
CC(=O)c1ccc(OCc2cc(C(=O)N3CCCCCCC3)no2)cc1	0	?	0	0	0	4.11µM
COc1ccc(NC(=O)Nc2nc(C(N)C3CCCCC3)cs2)cc1 (centres undefined)	?	?	?	?	0	?
CC(C)(O)C#Cc1ccc(CN2CCCC(CO)(Cc3cccc(Cl)c3)C2)cc1 (centres undefined)	?	14.6µM	?	0	0	14.6µM
Cc1nc(NCCc2ccc(S(N)(=O)=O)cc2)c2c(C)c(C)sc2n1	?	16.4µM	0	0	0	14.6µM
Cc1ncc(CO)c(/C=N/NC(=O)c2ccccc2Br)c1O	0[11.3 µM]	?	0	-	0	?
COc1ccc(C=O)cc1OS(=O)(=O)c1ccc(NC(C)=O)cc1	0	?	0	0	0	3.66µM
CCOC(=O)c1c(NC(=S)NC(=O)c2ccc(Cn3cc(Cl)cn3)o2)sc2c1CCC(C)C2 (centres undefined)	-	13µM	0	0	0	8.2µM
CSc1cccc(Nc2cc(C(=O)NC3CCCCC3)c3ccccc3n2)c1	0	?	0	0	0	0
O=C(Nc1ccccc1)c1cc(N2CCOCC2)nc2ccccc12	0	0	0	0	0	?
COc1ccc(-c2cn3c(n2)sc2cc(C(=O)Nc4cccc(SC)c4)ccc23)cc1	-	5.17µM	0	-	0	6.51µM
CCCCc1nc2cc(C(=O)NCc3cc(C)n(C)n3)ccc2o1	-	0	0	0	0	0
O=[N+]([O-])c1cc([N+](=O)[O-])c2nonc2c1Nc1ccccc1O	0	?	0	?	0	?
COCCn1c(COc2cccc(OC)c2)nnc1SCC(=O)NC1CCCCC1	0	0	0	0	0	?
O=C(Nc1cccc(C(F)(F)F)c1)c1noc2c1CCc1ccccc1-2	0	10.3µM	0	0	0	?
COc1ccc(-c2cc(C3C4C=CCCC4(C)C(=O)N3Cc3ccccc3)ccc2F)cc1OC (centres undefined)	-	-	?	-	0	-
COc1cccc(NC(=O)CSc2nc3c([nH]c4ccccc43)c(=O)n2-c2cccc(Cl)c2)c1	-	?	0	-	0	0
CCC1=Nc2cc(C(=O)NCCN3CCOCC3)ccc2Sc2ccc(C)cc21	0	0	0	0	0	0
C/C=C1\COC(C(=O)NCc2cccc(OC)c2OC)(C(F)(F)F)C=C1C=C(C)C (centres undefined)	-	-	?	-	0	-
CCN(CC)c1cc(C)c2cc(NC(=O)c3cccc(OC)c3)ccc2n1	?	?	?	-	0	?
CCOc1ccc(-n2c(SCC(N)=O)nc3c(c2=O)SCC3)cc1	0	0	0	0	0	0
CCOc1ccc(NS(=O)(=O)c2cc(Cl)ccc2OC)cc1	0	?	?	0	0	16.4µM

Screening results from PubChem.
